# PubChem BioAssay AID602143 (Vanderbilt Specialized Chemistry Center, 2011)
# Values joined by “and” are separate entries in the source; they are usually repeats but may differ in a detail not shown here. Identical values can stand only once. Some compounds were tested as several samples or in several runs, with calls that do not always agree. Active and inactive are the calls of the source. Rule as the data show it: active = remaining activity below about 50%; inactive = the rest.
# Molecular target: Phospholipase D2 (Homo sapiens) (UniProt O14939)
# Assay: PLD2 inhibitors in cells, cell-based, HEK293, single concentration (AID 602143);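 also: tested at 200 nM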
# Settings: HEK293 cellular PLD2 activity, percent of control; stronger effect = lower value
# Sequence of Phospholipase D2 (Homo sapiens) (O14939 whole entry, looked up): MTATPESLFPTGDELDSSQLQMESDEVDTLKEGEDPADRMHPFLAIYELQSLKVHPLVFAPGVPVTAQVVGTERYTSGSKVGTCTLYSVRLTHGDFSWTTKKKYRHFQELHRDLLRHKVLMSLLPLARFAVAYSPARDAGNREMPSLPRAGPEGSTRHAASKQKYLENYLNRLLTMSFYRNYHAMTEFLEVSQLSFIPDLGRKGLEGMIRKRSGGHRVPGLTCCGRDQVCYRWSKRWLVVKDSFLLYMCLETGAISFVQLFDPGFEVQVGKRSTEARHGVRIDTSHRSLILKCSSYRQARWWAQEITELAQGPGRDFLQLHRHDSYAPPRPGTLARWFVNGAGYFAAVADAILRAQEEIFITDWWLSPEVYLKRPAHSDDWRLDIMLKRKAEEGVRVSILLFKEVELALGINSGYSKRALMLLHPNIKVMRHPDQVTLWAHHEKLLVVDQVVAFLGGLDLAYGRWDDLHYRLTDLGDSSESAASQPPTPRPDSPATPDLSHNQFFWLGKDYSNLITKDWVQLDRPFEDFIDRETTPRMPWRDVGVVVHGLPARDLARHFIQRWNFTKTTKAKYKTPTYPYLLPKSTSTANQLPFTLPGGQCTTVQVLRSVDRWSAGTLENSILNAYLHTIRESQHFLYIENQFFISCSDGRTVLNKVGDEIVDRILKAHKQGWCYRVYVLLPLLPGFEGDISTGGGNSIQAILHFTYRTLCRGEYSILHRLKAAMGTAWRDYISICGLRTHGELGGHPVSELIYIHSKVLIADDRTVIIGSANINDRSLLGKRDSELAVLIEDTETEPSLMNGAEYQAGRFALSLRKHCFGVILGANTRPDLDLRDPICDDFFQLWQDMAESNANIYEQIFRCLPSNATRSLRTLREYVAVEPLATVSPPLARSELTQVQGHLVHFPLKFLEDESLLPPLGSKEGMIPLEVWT
# Sequence of Phospholipase D2 (Homo sapiens) (O14939 whole entry, looked up): as above
row,Compound,remaining activity
1,O=C(NCCN1CCC2(CC1)C(=O)NCN2c1ccccc1)c1cc2cccnc2s1,79.2% (inactive)
2,O=C(NCCN1CCC2(CC1)C(=O)NCN2c1ccccc1)c1ccc(-c2ccccc2)o1,50.1% (inactive)
3,O=C(NCCN1CCC2(CC1)C(=O)NCN2c1ccccc1)c1ncc(F)cc1F,52.8% (inactive)
4,O=C(NCCN1CCC2(CC1)C(=O)NCN2c1ccccc1)C(c1ccccc1)c1ccccc1,74.8% (inactive)
5,CC(C)[C@@H](CN1CCC2(CC1)C(=O)NCN2c1ccccc1)NC(=O)c1ccc2ccccc2c1,80.9% (inactive)
6,O=C(NCCN1CCC2(CC1)C(=O)NCN2c1ccccc1)c1ccncn1,93.7% (inactive)
7,O=C(NCCN1CCC2(CC1)C(=O)NCN2c1ccccc1)C1(c2ccccc2)CCC1,87.6% (inactive)
8,C[C@@H](CN1CCC2(CC1)C(=O)NCN2c1ccccc1)NC(=O)[C@@H]1C[C@H]1c1ccccc1,75.9% (inactive)
9,O=C(NCCN1CCC2(CC1)C(=O)NCN2c1ccccc1)c1ncccc1F,82.2% (inactive)
10,O=C(c1ccc2ccccc2c1)N1CC(N2CCC(n3c(=O)[nH]c4ccccc43)CC2)C1,64.3% (inactive)
11,O=C(NCCN1CCC2(CC1)C(=O)NCN2c1cccc(F)c1)c1ccc(OC(F)(F)F)cc1,78% (inactive)
12,Cc1cccc(C(=O)N[C@@H](C)CN2CCC3(CC2)C(=O)NCN3c2ccccc2)c1,83.2% (inactive)
13,O=C(NCCN1CCC2(CC1)C(=O)NCN2c1ccccc1)c1ncc[nH]1,113% (inactive)
14,O=C(NCCN1CCC2(CC1)C(=O)NCN2c1ccccc1)c1cc(Br)c(Br)o1,77.1% (inactive)
15,O=C1c2ccccc2C(=O)N1CCN1CCC2(CC1)C(=O)NCN2c1ccccc1,86.5% (inactive)
16,O=C(c1ccc2ccccc2c1)N1CCCC1CN1CCC(n2c(=O)[nH]c3ccccc32)CC1 (stereo not given),49.9% (active) and 63.2% (inactive)
17,C[C@@H](CN1CCC2(CC1)C(=O)N(Cc1ccccc1)c1ccccc12)NC(=O)c1ccc2ccccc2c1,71.6% (inactive)
18,COc1cccc(C(=O)NCCN2CCC3(CC2)C(=O)NCN3c2ccccc2)n1,60.7% (inactive)

row,Compound,remaining activity
1,O=C(NCCN1CCC2(CC1)C(=O)NCN2c1ccccc1)c1cc(=O)c2cc(Br)ccc2o1,122% (inactive)
2,O=C(CCN1CCC2(CC1)C(=O)NCN2c1ccccc1)Nc1ccc(Cl)cc1,183% (inactive)
3,C[C@@H](CN1CCC2(CC1)C(=O)NCN2c1ccc(F)c(F)c1)NC(=O)c1cc2ccccc2[nH]1,0% (active)
4,O=C(COCc1ccccc1)NCCN1CCC2(CC1)C(=O)NCN2c1cccc(F)c1,86.7% (inactive)
5,O=C(NCCN1CCC2(CC1)C(=O)NCN2c1cccc(F)c1)c1cccc(F)c1,63.4% (inactive)
6,CC(C)[C@@H](CN1CCC2(CC1)C(=O)NCN2c1ccccc1)NC(=O)c1ccc(F)cc1,74.9% (inactive)
7,CCCCCC(=O)NCCN1CCC2(CC1)C(=O)NCN2c1cccc(F)c1,80.7% (inactive)
8,O=C(c1cnc2ccccc2c1)N1CC(N2CCC(n3c(=O)[nH]c4cc(Br)ccc43)CC2)C1,99.7% (inactive)
9,O=C(NCCN1CCC2(CC1)C(=O)NCN2c1cccc(F)c1)c1cc2cc(F)ccc2[nH]1,0.401% (active)
10,O=C(c1c(F)cccc1F)N(CCN1CCC2(CC1)C(=O)NCN2c1cccc(F)c1)C(=O)c1c(F)cccc1F,88.1% (inactive)
11,O=C(NCCN1CCC2(CC1)C(=O)NCN2c1cccc(F)c1)c1cnc2ccccc2c1,5.53% (active)
12,CC(C)[C@@H](CN1CCC2(CC1)C(=O)NCN2c1ccccc1)NC(=O)c1cc2ccccc2[nH]1,25.8% (active)
13,CN1CN(c2ccccc2)C2(CCN(CCNC(=O)c3ccc4ccccc4c3)CC2)C1=O,57.9% (inactive)
14,O=C(NCCN1CCC2(CC1)C(=O)NCN2c1ccccc1)C1C[C@H]1c1ccccc1 (stereo not given in full),98.4% (inactive)
15,O=C(CN1CCC2(CC1)C(=O)NCN2c1ccccc1)c1ccccc1,106% (inactive)
16,O=C(CCN1CCC2(CC1)C(=O)NCN2c1ccccc1)Nc1ccc(F)c(F)c1,147% (inactive)
17,Cc1ccccc1C(=O)NCCN1CCC2(CC1)C(=O)NCN2c1cccc(F)c1,115% (inactive)
